# Marburg entry – blocks Marburg virus binding or cell entry; Marburg virus pseudotype entry/binding inhibition, cell-based; Potency, µM (highest dose often 49.2 µM), inactives show at the top dose activity change, negative = inhibition, actives largely listed as inhibitors; 6.5% of 18,000 active; AID 720532
# Lassa entry – inhibitors of Lassa virus binding or entry into cells; Lassa virus pseudotyped entry inhibition, cell-based qHTS; Potency, µM (doses to about 49.2 µM), without a hit: at the highest dose activity change, negative = inhibition, actives largely listed as inhibitors; 4.1% of 18,000 active; AID 720533
# Numbers without * were called inactive; ? = inconclusive; / = no result shown; ! = repeats disagree; [ ] = dose if it differs, or a comment. Shown are actives, neighbours in structure and some others; about 8% of the full set was active somewhere. The call rests on the fitted dose curve; tested in HEK293 cells. On the % scale 0 is the no-effect control and ±100 the full control effect; potency means the concentration at half of the fitted maximal effect.
SMILES,Marburg entry,Lassa entry
CCCC=Cc1ccc(CN2C(C(C)C)C(=O)N(Cc3cn(Cc4ccco4)nn3)CCS2(=O)=O)cc1 (stereo not given),?,-10%
Fc1ccc(C(c2ccc(F)cc2)N2CCN(C/C=C\c3ccccc3)CC2)cc1,14µM*,?
COc1ccc(-c2nc3cc(C)ccc3cc2CN(C(=O)c2cccs2)C2CC2)cc1OC,-2%,?
Nc1nc2c(ncn2[C@@H]2O[C@H](CO)[C@@H](O)[C@H]2O)c(=O)[nH]1,7%,-17%
COC(=O)Nc1nc2ccc(C(=O)c3ccccc3)cc2[nH]1,?,-32%[17.8 µM]
CCCCCc1cc(O)c2c(c1)OC(C)(C)c1ccc(C)cc1-2,?,32µM*
COc1ccc(OC)c(CN2CCCC(c3nc(C)ncc3-c3ccc(F)cc3)C2)c1 (stereo not given),?,-22%
C=CCCCN1C=C(C(=O)OCC)C(c2ccccc2)NC1=O (stereo not given),-11%[8.59 µM],-5%[8.59 µM]
C[C@@H](C1[C@@H](O)CC2C3C=CC4C[C@@H](O)CC[C@]4(C)[C@H]3CC[C@@]21C)[C@@H]1CCCCN1 (stereo not given in full),11µM*,6%
CC=COC(=O)N[C@@H](c1cccc(C)c1)[C@]1(C(=O)OCC)CCCC1=O,13%[8.59 µM],-17%[8.59 µM]
CC[C@H](O)C(C[C@H](C)N(C)C)(c1ccccc1)c1ccccc1,18µM*,?
COc1ccc([C@]23Cc4cc(OC)c(OC)cc4[C@H](O2)c2c(c4ccccc4oc2=O)O3)cc1,5%[8.59 µM],22%[8.59 µM]
CC(=O)Nc1c2sscc-2n(C)c1=O,11µM*,10µM*
O=C1[C@@H]2CSCCS(=O)(=O)N2C(=O)N1c1ccccc1,27%,-3%
Cc1c(C(=O)NCC2(N3CCOCC3)CCCCCC2)cnn1-c1nccc(-c2ccccc2F)n1,11µM*,-12%
CCN1C(=O)NC(CCc2ccccc2)C(C(=O)OC)=C1C (stereo not given),17%[8.59 µM],-2%[8.59 µM]
OC[C@H]1O[C@@H](n2cnc3c(NCc4ccco4)ncnc32)[C@H](O)[C@@H]1O,13µM*,?
CCOC(=O)[C@]12C[C@]3(C)CCN(C(=O)N[C@@H]1c1ccccc1)[C@@H]32,34%[8.59 µM],-19%[8.59 µM]
CC(C)=CCC12CC3[C@@H](O)C(C(=O)c4ccccc4)(C1=O)C(=O)C(CC=C(C)C)(C2=O)C3(C)C (stereo not given in full),-26%[8.59 µM],/
C[C@@H]1O[C@@H](O[C@H]2C[C@@H](O)[C@]3(CO)[C@@H]4C(CC[C@]3(O)C2)[C@@]2(O)CC[C@H](C3=CC(=O)OC3)[C@@]2(C)C[C@H]4O)[C@H](O)[C@H](O)[C@H]1O (stereo not given in full),?,0.32µM*
CO[C@H]1C[C@@H]2CC[C@@H](C)[C@@](O)(O2)C(=O)C(=O)N2CCCC[C@H]2C(=O)O[C@H](C(C)C[C@H]2CC[C@@H](O)[C@H](OC)C2)CC(=O)[C@H](C)/C=C(\C)[C@@H](O)[C@@H](OC)C(=O)[C@H](C)C[C@H](C)/C=C/C=C/C=C/1C (stereo not given in full),?,-21%
Cc1ccc(NC(=O)CC2CC2)cc1-c1ccc(C(=O)NCC2CC2)cc1,-6%,/
COc1cccc([C@@H]2Oc3ccc(OC)cc3C(=O)[C@@H]2O)c1,-11%[8.59 µM],92%[8.59 µM]
COC(=O)C1=C(C)NC(C)=C(C(=O)OCCSc2ccccc2)C1C (stereo not given),?,13µM*
CSc1ncnc2c1ncn2C1OC(CO)C(O)C1O (stereo not given),0.5µM*,0.35µM*
SMILES,Marburg entry,Lassa entry
Cc1ccc2c(c1)CN(CCNC(=O)c1cc3ccccc3oc1=O)CC(C)O2 (stereo not given),-23%,0%
O=C1C2=C(C(=O)c3ccccc31)[C@H]1O[C@](c3ccsc3)(Cc3ccccc31)O2,-8%[8.59 µM],-8%[8.59 µM]
O=C(C1CCCCC1)N1C[C@@H](O)[C@@H](n2cc(C3CC3)nn2)C[C@@H]1c1ccc(Cl)cc1,-19%,11%
O=S1(=O)C=CCN1Cc1ccccc1,6%,38%
COc1cccc([C@H]2Oc3ccc(OC)cc3C(=NOCC[C@@H]3C=C[C@H](OC(C)=O)[C@@H](COC(C)=O)O3)[C@H]2O)c1,-24%[8.59 µM],/
CC1(C)[C@@H](O)CC[C@]2(C)C3C(=O)C=C4C5C[C@@](C)(C(=O)O)CC[C@]5(C)CC[C@@]4(C)[C@]3(C)CC[C@@H]12 (stereo not given in full),-10%,4%
CCN(CC)CCNC(=O)c1c(C)[nH]c(/C=C2\C(=O)Nc3ccc(F)cc32)c1C,8.9µM*,?
Clc1ccc2nc(-c3ccccc3)[nH]c2c1,17%,8%
C[C@@H]1C[C@H](C)C[C@H](C)[C@@H](O)CC(=O)O[C@H]([C@H]2CCC[C@H]2C(=O)O)C/C=C/C=C(/C#N)[C@H](O)[C@@H](C)C1,10µM*,?
Nc1ccn([C@@H]2O[C@H](CO)[C@@H](O)[C@H]2O)c(=O)n1,8%,-6%
COc1ccc2c3c(c(=O)oc2c1)[C@H]1O[C@](c2ccsc2)(Cc2cc(C#N)ccc21)O3,-14%[8.59 µM],-8%[8.59 µM]
COC1=C(C(=O)c2ccccc2)C(=O)[C@@]2(CC=C(C)C)C[C@H](C(=O)OCC(F)(F)F)C(C)(C)[C@@]1(CC=C(C)C)C2=O,33%[8.59 µM],2%[8.59 µM]
Cc1ccc(S(=O)(=O)/C=C\C#N)cc1,10µM*,16µM*
CCCCc1oc2ccccc2c1C(=O)c1cc(I)c(OCCN(CC)CC)c(I)c1,20µM*,/
CCCCCC(=O)N1C[C@H](n2cc(C3CC3)nn2)[C@@H](O)C[C@H]1c1ccc(C)cc1,11%,8%
CCCC[C@]12Cc3ccccc3[C@H](O1)c1c(cc(-c3ccccc3)oc1=O)O2,?,-20%[8.59 µM]
CCCN1CCC(Oc2cc(Nc3nc(Nc4cccc(F)c4C(N)=O)c4cc[nH]c4n3)c(OC)cc2Cl)CC1,10µM*,?
CC[C@@H]1CN2CCc3cc(OC)c(OC)cc3[C@H]2C[C@@H]1C[C@@H]1NCCc2cc(O)c(OC)cc21,?,0.35µM*
CCC1(C2CCN(Cc3ccccc3Cl)CC2)NC(=O)N(CC2COc3ccccc3O2)C1=O (stereo not given),?,-9%
C=CCOC(=O)N[C@H](c1ccc2ccccc2c1)[C@H](C)C=CCC(=O)OC,-4%[8.59 µM],/
CC(C)C[C@@H](NC(=O)[C@@H](O)[C@H](N)Cc1ccccc1)C(=O)O,18%,6%
Cc1cnc(C)c(-c2ccc(F)c3c2OC(CNC(=O)/C=C/c2cccs2)C3)n1 (stereo not given),-27%,?
O=C(CCCN1CCC(O)(c2ccc(Br)cc2)CC1)c1ccc(F)cc1,?,-16%[17.8 µM]
CN(C)CCCOc1nn(Cc2ccccc2)c2ccccc12,?,-22%[17.8 µM]
CCN(CC)CCC[C@H](C)Nc1ccnc2cc(Cl)ccc12,-22%[17.8 µM],24%[17.8 µM]
SMILES,Marburg entry,Lassa entry
CN(C)CCCSC(=N)N,14µM*!,-1%
CC1C(=O)C(Cc2cn(CCC3OCCO3)nn2)CCS(=O)(=O)N1Cc1ccc(-c2ccc(Cl)nc2)cc1 (stereo not given),96%,14%
COc1ccc2c(c1)O[C@@H](c1ccc3c(c1)OCO3)[C@H](OC(=O)NS(=O)(=O)c1ccc(F)cc1)C2=O,19%,0%
COc1cc(CN2CCOc3ccc(CN4CCN(CCO)CC4)cc3C2)ccc1F,3%,14%
CCCCCCCCCCCCCC[n+]1ccc(C)cc1,?,22µM*
COc1ccc2c(c1OC)C(Cc1ccccc1)N1CCc3cc4c(cc3C1=C2)OCO4 (stereo not given),?,25µM*
CCOC(=O)CN1C(=O)CC(C[C@@H](O)C2C[C@@H](C)C[C@H](C)C2=O)CC1=O (stereo not given in full),-3%,-7%
O=C1C[C@@H](c2ccc(O)cc2)Oc2cc(O)cc(O)c21,21%[17.8 µM],31%[17.8 µM]
